Data taken from paper PMC7862700, “An all-to-all approach to the identification of sequence-specific readers for epigenetic DNA modifications on cytosine”.

Columns and labels:
Test in all cases: DAPPL (digital affinity profiling via proximity ligation, sequencing); 10 mM Tris-HCl pH 7.5, 50 mM NaCl, 1 mM DTT, 4% glycerol, room temperature, 30 min; GST-TFs on glutathione beads, 16-mer random dsDNA library, 0.1% formaldehyde crosslink after washing; high values mean tight binding
FEV = target: T1, FEV (Homo sapiens, UniProt Q99581 1-238); conditions: protein: recombinant; tags: N-terminal GST; dsDNA, one strand shown
T1 sequence: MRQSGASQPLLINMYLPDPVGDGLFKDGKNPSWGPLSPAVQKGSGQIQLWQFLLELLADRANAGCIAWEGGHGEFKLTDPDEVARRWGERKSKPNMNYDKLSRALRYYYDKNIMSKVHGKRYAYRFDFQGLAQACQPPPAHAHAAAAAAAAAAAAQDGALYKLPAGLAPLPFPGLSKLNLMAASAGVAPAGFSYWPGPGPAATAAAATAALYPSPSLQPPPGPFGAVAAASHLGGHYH
In short: (§1)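 Human transcription factors were made in yeast as GST fusions, captured on glutathione beads and barcoded with DNA. With a tag-only sample included, the pool was incubated with 200 nmole of a random double-stranded 16-mer DNA library in Tris/NaCl/DTT/glycerol buffer at room temperature for 30 min, then crosslinked with 0.1% formaldehyde after washing, ligated by proximity, amplified and sequenced. For binding signal, each hexamer's read frequency for a factor is divided by its frequency for the tag-only sample.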

ETV5 = ETV5 (Homo sapiens, UniProt P41161 1-510); conditions: protein: recombinant; tags: N-terminal GST; dsDNA, one strand shown
In short: as §1

HSF1 = HSF1 (Homo sapiens, UniProt Q00613 1-529); conditions: protein: recombinant; tags: N-terminal GST; chain copies: 3; dsDNA, one strand shown
In short: as §1

SPIC = target: T2, SPIC (Homo sapiens, UniProt Q8N5J4 1-248); conditions: protein: recombinant; tags: N-terminal GST; dsDNA, one strand shown
T2 sequence: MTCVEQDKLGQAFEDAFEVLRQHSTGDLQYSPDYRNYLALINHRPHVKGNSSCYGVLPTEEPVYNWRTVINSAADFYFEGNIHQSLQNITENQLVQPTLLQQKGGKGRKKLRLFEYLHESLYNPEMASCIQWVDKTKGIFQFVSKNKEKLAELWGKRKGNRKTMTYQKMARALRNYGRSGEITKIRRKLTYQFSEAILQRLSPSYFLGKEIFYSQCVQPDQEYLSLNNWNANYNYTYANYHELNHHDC
In short: as §1

ELF4 = ELF4 (Homo sapiens, UniProt Q99607 1-663); conditions: protein: recombinant; tags: N-terminal GST; dsDNA, one strand shown
In short: as §1

ELK4 = target: T3, ELK4 (Homo sapiens, UniProt P28324-2 1-405); conditions: protein: recombinant; tags: N-terminal GST; dsDNA, one strand shown
T3 sequence: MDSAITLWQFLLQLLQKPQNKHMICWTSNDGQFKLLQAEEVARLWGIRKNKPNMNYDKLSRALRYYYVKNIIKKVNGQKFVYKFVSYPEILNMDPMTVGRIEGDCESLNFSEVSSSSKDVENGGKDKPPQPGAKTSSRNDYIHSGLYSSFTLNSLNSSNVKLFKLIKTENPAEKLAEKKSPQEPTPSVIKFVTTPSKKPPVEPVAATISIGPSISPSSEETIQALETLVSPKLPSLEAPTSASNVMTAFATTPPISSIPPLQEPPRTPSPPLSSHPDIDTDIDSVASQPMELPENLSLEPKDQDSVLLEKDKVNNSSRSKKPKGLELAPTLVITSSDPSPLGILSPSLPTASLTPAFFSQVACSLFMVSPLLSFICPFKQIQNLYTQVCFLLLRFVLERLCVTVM
In short: as §1

ETV2 = target: T4, ETV2 (Homo sapiens, UniProt O00321 1-342); conditions: protein: recombinant; tags: N-terminal GST; dsDNA, one strand shown
T4 sequence: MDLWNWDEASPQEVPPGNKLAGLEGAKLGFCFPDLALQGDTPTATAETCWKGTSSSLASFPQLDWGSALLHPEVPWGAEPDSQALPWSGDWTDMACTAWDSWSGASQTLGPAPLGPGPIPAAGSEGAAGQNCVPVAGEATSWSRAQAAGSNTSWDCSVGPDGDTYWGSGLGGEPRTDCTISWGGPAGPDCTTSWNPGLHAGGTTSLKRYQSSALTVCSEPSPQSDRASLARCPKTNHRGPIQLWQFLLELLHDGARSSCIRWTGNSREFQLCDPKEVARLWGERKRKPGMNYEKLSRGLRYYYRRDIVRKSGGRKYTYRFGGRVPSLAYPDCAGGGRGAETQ
In short: as §1

ELF3 = target: T5, ELF3 (Homo sapiens, UniProt P78545 1-371); conditions: protein: recombinant; tags: N-terminal GST; dsDNA, one strand shown
T5 sequence: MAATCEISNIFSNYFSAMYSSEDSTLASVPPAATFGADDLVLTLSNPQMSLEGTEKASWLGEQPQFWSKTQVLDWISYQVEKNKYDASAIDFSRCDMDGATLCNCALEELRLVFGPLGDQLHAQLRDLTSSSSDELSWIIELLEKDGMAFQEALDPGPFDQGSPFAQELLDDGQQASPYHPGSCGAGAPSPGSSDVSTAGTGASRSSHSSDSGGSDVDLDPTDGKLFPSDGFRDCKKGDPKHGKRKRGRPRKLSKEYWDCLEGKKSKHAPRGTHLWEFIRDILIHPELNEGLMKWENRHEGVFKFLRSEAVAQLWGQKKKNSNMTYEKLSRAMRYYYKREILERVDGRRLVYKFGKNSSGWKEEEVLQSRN
In short: as §1

CRX = CRX (Homo sapiens, UniProt O43186 1-299); conditions: protein: recombinant; tags: N-terminal GST; dsDNA, one strand shown
In short: as §1

ETV1 = ETV1 (Homo sapiens, UniProt P50549 1-477); conditions: protein: recombinant; tags: N-terminal GST; dsDNA, one strand shown
In short: as §1

ERF = target: T6, ERF (Homo sapiens, UniProt P50548 1-548); conditions: protein: recombinant; tags: N-terminal GST; dsDNA, one strand shown
T6 sequence: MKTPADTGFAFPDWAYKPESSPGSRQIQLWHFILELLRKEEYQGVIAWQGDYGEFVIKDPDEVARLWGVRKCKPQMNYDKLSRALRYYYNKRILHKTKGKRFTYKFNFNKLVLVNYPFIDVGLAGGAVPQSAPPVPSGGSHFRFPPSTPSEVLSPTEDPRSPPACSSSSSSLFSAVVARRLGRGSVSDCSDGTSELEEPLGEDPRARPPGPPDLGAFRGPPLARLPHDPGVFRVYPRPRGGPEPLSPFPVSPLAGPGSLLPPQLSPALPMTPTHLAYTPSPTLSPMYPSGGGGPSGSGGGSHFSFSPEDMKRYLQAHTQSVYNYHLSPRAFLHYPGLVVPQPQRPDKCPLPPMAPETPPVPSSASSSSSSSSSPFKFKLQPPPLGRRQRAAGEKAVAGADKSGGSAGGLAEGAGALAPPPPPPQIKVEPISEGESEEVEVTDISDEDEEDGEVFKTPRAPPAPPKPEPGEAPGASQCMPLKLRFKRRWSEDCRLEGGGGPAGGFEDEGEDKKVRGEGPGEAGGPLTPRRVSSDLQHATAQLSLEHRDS
In short: as §1

ETV3L = target: T7, ETV3L (Homo sapiens, UniProt Q6ZN32 1-361); conditions: protein: recombinant; tags: N-terminal GST; dsDNA, one strand shown
T7 sequence: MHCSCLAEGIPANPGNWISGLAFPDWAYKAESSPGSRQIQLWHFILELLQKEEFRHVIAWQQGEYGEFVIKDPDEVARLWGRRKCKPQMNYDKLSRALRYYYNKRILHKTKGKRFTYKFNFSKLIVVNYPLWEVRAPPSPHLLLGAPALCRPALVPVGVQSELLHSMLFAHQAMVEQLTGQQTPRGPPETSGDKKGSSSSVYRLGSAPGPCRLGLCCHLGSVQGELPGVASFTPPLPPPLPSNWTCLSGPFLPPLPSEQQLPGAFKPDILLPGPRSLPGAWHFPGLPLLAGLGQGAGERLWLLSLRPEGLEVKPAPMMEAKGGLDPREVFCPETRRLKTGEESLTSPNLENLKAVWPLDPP
In short: as §1

ETS2 = target: T8, ETS2 (Homo sapiens, UniProt P15036 1-469); conditions: protein: recombinant; tags: N-terminal GST; dsDNA, one strand shown
T8 sequence: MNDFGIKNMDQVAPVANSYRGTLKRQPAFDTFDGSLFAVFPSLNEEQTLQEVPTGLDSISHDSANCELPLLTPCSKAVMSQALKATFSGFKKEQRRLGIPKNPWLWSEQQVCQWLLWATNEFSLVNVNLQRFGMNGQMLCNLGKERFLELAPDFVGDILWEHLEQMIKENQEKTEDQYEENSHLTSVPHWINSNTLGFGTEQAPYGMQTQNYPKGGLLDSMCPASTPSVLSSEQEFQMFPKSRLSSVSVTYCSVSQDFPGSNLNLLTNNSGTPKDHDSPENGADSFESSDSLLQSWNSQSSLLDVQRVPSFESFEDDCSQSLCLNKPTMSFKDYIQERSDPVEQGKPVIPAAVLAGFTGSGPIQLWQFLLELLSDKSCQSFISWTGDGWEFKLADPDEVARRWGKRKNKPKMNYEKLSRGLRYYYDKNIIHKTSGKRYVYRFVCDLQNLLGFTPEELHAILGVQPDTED
In short: as §1

SPDEF = target: T9, SPDEF (Homo sapiens, UniProt O95238 1-335); conditions: protein: recombinant; tags: N-terminal GST; dsDNA, one strand shown
T9 sequence: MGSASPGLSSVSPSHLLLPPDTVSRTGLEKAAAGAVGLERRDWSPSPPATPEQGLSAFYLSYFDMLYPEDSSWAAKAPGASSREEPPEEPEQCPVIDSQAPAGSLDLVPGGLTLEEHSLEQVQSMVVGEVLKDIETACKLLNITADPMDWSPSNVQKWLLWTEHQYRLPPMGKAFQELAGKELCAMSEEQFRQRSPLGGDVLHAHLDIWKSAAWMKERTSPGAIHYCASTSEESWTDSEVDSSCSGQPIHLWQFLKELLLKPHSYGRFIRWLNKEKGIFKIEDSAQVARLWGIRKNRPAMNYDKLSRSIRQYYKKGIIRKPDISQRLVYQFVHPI
In short: as §1

ETV7 = target: T10, ETV7 (Homo sapiens, UniProt Q9Y603 1-341); conditions: protein: recombinant; tags: N-terminal GST; dsDNA, one strand shown
T10 sequence: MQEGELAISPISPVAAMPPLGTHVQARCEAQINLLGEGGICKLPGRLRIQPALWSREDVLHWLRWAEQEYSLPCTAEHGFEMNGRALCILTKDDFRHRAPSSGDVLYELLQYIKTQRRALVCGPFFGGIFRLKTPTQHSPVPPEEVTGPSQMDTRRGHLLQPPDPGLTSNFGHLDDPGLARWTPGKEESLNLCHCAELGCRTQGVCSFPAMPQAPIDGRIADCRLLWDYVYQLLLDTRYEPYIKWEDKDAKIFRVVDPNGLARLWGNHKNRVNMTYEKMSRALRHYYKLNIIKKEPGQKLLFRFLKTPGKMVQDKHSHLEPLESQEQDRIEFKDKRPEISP
In short: as §1

ELF5 = target: T11, ELF5 (Homo sapiens, UniProt Q9UKW6-2 1-255); conditions: protein: recombinant; tags: N-terminal GST; dsDNA, one strand shown
T11 sequence: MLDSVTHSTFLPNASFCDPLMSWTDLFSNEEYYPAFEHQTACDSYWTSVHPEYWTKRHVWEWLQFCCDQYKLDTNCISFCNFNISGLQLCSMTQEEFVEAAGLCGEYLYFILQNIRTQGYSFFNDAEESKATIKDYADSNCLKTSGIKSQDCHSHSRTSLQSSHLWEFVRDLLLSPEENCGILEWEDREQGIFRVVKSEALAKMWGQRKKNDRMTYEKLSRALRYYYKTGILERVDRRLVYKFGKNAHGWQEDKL
In short: as §1

ETV3 = target: T12, ETV3 (Homo sapiens, UniProt P41162-2 1-143); conditions: protein: recombinant; tags: N-terminal GST; dsDNA, one strand shown
T12 sequence: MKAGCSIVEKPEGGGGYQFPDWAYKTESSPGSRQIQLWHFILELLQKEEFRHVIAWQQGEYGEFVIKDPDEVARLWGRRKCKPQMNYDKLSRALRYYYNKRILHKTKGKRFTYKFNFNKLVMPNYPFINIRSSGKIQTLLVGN
In short: as §1

ETV6 = ETV6 (Homo sapiens, UniProt P41212 1-452); conditions: protein: recombinant; tags: N-terminal GST; dsDNA, one strand shown
In short: as §1

ELF4, sequence (Q99607 whole entry): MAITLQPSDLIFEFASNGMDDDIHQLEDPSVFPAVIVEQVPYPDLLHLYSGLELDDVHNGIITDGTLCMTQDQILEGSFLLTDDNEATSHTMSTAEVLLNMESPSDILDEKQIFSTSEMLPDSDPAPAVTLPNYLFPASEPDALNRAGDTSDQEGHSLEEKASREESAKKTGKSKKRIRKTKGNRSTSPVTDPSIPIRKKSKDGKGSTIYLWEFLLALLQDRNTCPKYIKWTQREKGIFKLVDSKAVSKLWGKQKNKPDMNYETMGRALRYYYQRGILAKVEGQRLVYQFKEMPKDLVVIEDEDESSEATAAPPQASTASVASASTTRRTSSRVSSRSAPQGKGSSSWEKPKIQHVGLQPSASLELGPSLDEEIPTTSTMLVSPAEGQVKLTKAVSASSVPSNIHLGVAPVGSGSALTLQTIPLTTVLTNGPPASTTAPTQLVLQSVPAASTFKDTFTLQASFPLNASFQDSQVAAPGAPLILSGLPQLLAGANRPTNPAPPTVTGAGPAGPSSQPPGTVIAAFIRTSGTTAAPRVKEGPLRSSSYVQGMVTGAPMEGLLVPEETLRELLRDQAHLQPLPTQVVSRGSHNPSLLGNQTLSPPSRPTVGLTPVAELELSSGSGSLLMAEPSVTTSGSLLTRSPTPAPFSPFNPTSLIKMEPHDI
CRX, sequence (O43186 whole entry): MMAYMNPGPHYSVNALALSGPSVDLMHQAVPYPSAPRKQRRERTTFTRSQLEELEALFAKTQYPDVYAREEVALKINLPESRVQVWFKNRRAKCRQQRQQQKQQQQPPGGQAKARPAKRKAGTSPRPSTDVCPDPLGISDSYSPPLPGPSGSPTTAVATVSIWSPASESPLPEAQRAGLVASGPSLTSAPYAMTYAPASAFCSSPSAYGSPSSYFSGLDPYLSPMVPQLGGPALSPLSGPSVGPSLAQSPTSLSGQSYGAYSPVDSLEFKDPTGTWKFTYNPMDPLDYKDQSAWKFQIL
ETV5, sequence (P41161 whole entry): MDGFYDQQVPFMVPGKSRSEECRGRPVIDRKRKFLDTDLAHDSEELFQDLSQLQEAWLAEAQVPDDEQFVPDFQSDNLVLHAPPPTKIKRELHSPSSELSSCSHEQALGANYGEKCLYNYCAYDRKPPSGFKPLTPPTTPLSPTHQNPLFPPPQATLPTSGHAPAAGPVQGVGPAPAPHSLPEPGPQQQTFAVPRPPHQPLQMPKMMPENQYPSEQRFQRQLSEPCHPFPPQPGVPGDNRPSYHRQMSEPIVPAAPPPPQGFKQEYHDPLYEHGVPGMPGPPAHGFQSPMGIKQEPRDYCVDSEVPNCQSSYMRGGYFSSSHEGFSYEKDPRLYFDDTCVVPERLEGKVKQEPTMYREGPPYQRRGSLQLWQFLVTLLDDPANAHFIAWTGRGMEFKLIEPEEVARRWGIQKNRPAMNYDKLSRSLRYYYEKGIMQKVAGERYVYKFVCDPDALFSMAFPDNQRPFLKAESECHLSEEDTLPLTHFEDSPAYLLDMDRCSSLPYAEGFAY
ETV6, sequence (P41212 whole entry): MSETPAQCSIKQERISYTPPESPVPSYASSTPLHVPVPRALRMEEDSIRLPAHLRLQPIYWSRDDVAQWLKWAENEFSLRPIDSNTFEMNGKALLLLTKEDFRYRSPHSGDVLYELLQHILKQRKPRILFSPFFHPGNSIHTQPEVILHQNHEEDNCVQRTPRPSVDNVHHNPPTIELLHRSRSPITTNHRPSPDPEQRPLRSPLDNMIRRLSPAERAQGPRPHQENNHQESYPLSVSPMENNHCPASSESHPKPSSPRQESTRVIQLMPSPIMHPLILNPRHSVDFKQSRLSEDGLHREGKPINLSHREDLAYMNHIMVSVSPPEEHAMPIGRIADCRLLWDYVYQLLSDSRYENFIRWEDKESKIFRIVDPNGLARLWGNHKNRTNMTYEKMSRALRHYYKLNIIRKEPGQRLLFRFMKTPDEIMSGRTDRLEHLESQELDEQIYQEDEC
ETV1, sequence (P50549 whole entry): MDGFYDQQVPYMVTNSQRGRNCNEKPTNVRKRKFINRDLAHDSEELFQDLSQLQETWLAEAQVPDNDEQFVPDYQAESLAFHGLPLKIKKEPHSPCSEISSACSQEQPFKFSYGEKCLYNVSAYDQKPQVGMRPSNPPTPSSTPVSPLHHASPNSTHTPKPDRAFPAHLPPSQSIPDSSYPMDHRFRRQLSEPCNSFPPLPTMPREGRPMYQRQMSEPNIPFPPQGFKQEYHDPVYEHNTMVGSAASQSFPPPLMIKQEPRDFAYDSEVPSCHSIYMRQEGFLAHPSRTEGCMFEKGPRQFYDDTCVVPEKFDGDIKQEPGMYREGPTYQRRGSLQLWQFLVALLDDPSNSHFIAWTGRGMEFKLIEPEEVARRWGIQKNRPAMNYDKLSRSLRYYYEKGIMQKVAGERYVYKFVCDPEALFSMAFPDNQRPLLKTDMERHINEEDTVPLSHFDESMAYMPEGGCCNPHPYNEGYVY
HSF1, sequence (Q00613 whole entry): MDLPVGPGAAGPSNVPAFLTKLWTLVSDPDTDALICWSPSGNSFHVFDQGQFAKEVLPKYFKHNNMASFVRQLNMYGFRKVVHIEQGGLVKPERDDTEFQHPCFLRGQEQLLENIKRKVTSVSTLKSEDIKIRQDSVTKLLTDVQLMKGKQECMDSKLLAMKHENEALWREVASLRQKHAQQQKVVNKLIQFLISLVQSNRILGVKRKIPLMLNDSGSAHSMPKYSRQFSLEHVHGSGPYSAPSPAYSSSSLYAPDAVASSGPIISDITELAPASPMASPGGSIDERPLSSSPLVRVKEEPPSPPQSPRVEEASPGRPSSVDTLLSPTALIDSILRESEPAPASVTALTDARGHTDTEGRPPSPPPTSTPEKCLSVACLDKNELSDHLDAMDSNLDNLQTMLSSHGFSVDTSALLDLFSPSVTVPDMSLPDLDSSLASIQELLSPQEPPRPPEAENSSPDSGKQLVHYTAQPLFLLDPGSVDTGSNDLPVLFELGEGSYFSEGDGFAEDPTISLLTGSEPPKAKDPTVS

**Q.** Which binding signal (FEV) does the source give for ATCTCT here?
**A.** The binding signal was 1.29 fold enrichment (6-mer frequency, TF over GST control).

**Q.** And the binding signal (ETV5)?
**A.** Its binding signal is 1.29 fold enrichment (6-mer frequency, TF over GST control).

**Q.** What about the binding signal (HSF1) of the same sequence?
**A.** The binding signal was 1.63 fold enrichment (6-mer frequency, TF over GST control).

**Q.** What about the binding signal (SPIC) of the same sequence?
**A.** Its binding signal is 1.45 fold enrichment (6-mer frequency, TF over GST control).

**Q.** And the binding signal (ELF4)?
**A.** Its binding signal is 1.26 fold enrichment (6-mer frequency, TF over GST control).

**Q.** And the binding signal (ELK4)?
**A.** The binding signal was 1.44 fold enrichment (6-mer frequency, TF over GST control).

**Q.** And the binding signal (ETV2)?
**A.** Its binding signal is 1.33 fold enrichment (6-mer frequency, TF over GST control).

**Q.** And the binding signal (ELF3)?
**A.** The binding signal was 1.26 fold enrichment (6-mer frequency, TF over GST control).

**Q.** What about the binding signal (CRX) of the same sequence?
**A.** The binding signal was 1.85 fold enrichment (6-mer frequency, TF over GST control).

**Q.** And the binding signal (ETV1)?
**A.** The binding signal was 1.23 fold enrichment (6-mer frequency, TF over GST control).

**Q.** What about the binding signal (ERF) of the same sequence?
**A.** The binding signal was 1.38 fold enrichment (6-mer frequency, TF over GST control).

**Q.** What about the binding signal (ETV3L) of the same sequence?
**A.** The binding signal was 1.27 fold enrichment (6-mer frequency, TF over GST control).

**Q.** And the binding signal (ETS2)?
**A.** The binding signal was 1.29 fold enrichment (6-mer frequency, TF over GST control).

**Q.** What about the binding signal (SPDEF) of the same sequence?
**A.** The binding signal was 1.18 fold enrichment (6-mer frequency, TF over GST control).

**Q.** What about the binding signal (ETV7) of the same sequence?
**A.** The binding signal was 1.14 fold enrichment (6-mer frequency, TF over GST control).

**Q.** What about the binding signal (ELF5) of the same sequence?
**A.** Its binding signal is 1.25 fold enrichment (6-mer frequency, TF over GST control).

**Q.** And the binding signal (ETV3)?
**A.** Its binding signal is 1.25 fold enrichment (6-mer frequency, TF over GST control).

**Q.** And the binding signal (ETV6)?
**A.** Its binding signal is 1.27 fold enrichment (6-mer frequency, TF over GST control).
